From paper PMC4336329 (PLoS ONE, 2015)
The whole screen tested about 310,000 compounds, of which about 14,000 (4.5%) showed an effect of 50% or more. The effect is printed as a negative number. Only a selection was taken, and strong results are over-represented in it overall.

These molecules were tested against human ether-à-go-go-related gene (hERG) potassium channel (human, UniProt Q12809) (assay: primary screen, population patch clamp on CHO cells stably expressing hERG; higher = less effect of the substance).
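Also: peak tail current of the secondary pulse compared with the same well before compound.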

Sequence of human ether-à-go-go-related gene (hERG) potassium channel (Q12809 whole entry, looked up): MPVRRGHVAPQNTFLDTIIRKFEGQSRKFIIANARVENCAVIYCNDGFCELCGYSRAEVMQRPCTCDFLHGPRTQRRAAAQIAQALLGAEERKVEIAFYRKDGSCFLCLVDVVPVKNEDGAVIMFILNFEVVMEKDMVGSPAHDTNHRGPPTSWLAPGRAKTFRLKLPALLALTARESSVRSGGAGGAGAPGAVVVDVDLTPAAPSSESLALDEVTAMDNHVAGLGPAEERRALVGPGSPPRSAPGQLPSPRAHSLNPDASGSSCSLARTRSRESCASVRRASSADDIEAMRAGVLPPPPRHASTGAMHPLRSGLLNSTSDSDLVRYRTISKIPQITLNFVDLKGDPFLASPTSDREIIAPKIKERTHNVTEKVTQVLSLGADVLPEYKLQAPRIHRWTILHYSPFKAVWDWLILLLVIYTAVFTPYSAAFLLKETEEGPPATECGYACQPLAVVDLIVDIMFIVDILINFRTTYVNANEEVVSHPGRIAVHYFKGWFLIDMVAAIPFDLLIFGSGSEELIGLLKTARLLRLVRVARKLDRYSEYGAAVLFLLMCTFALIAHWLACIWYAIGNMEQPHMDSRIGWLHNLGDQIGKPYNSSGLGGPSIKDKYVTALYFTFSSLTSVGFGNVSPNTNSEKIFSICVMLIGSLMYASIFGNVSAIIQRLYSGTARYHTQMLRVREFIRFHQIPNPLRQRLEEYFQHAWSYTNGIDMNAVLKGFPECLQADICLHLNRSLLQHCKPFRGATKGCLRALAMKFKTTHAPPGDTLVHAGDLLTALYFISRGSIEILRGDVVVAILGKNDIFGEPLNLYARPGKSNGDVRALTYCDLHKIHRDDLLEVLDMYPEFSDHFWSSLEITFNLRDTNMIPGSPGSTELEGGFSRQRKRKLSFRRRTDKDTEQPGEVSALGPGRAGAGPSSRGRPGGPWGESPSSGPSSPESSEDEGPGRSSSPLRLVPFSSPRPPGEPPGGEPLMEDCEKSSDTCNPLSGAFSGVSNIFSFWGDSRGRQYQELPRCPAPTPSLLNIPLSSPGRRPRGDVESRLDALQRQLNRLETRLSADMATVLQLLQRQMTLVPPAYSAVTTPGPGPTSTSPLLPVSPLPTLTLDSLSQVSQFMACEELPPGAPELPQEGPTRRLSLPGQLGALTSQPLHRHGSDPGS

Compound	hERG current change (%, negative = inhibition) at 10uM
CCOC(=O)C1(CCc2ccccc2)CCN(C(=O)CCn2cncn2)CC1	-63.2%
COc1cc(/C=C/c2cc[n+](C)cc2)ccc1OCC(=O)Nc1ccc(Cl)c(Cl)c1.[I-]	-5.84%
Cc1ccc(C(=O)N/C(=C\c2cccnc2)c2nc3ccccc3[nH]2)cc1	-19.7%
Cc1ccc(S(=O)(=O)NC2CCCC2)cc1C(N)=O	20.1%
CSCCC(NC(=O)COc1ccccc1)C(=O)OCC(=O)c1ccccc1 (stereo not shown)	4.14%
COc1cc(C)c(NC(=S)Nc2cccc(Cl)c2)cc1OC	6.72%
COC(=O)c1cc(S(=O)(=O)N2CCC(C)CC2)ccc1F	-18%
O=C(NNC(=S)NCc1ccco1)c1ccc(Cl)s1	14.5%
CC(C)O.COC(=O)Nc1ccc2c(c1)N(C(=O)CCN1CCN3CCCC3C1)c1ccccc1CC2.Cl.O (stereo not shown)	1.43%
O=C(c1cccc(C(F)(F)F)c1)C1CCCN(Cc2cccn2-c2ncccn2)C1 (stereo not shown)	-95.7%
CCCc1cnc(N2CCN(C(=O)c3ccc(F)cc3)CC2)nc1	-43.1%
CCOCCCN(C(=O)c1snc(C(N)=O)c1N)C(C(=O)NC1CCCC1)c1ccc(F)cc1 (stereo not shown)	-12%
COC(=O)c1cc(NC(=O)c2cccs2)ccc1N1CCOCC1	-1.74%
O=C(O)c1ccc(CSCc2ccccc2F)o1	-1.86%
O=C(Nc1ccc(F)cc1)C1CCCN(S(=O)(=O)c2cccc3cccnc23)C1 (stereo not shown)	-49.3%
CCCOc1ccc(C(=O)N2CCN(c3ccc(N)cc3Cl)CC2)cc1	-31.7%
COc1cccc(CCC(=O)N(C)C2CCCN(Cc3ccccc3F)C2)c1 (stereo not shown)	-0.453%
O=C(COc1ccc2ccccc2c1)N1CCN(Cc2ccncc2)CC1.O=C(O)C(=O)O	-33.9%
O=C(COC(=O)CCc1nc2ccccc2c(=O)[nH]1)Nc1ccc(OC(F)(F)F)cc1	-5.93%
CCCCc1cc(=O)oc2c(CN3CCCC3)c(O)c(Cl)cc12	-20.9%
O=C(c1ccc(COc2ccc(Cl)cc2)o1)N1CCN(Cc2ccc3c(c2)OCO3)CC1	-12.7%
CCc1ccc(OCC(O)CN2CCN(c3ccccn3)CC2)cc1.Cl (stereo not shown)	-67.4%

Compound	hERG current change (%, negative = inhibition) at 10uM
COc1cccc(NC(=S)N2CCN(c3ccc([N+](=O)[O-])cc3)CC2)c1	-27.5%
N#CC1(NC(=O)CSc2nc3ccccc3s2)CCCCC1	-15.7%
CC1=CC=CC2=NC(=O)CC(C)(C(=O)N(CC(=O)NC3CCCC3)c3ccc(F)cc3)N12 (stereo not shown)	11.1%
COC(=O)C1=C(N)Oc2cc(C)n(Cc3ccco3)c(=O)c2C1c1cccc(Cl)c1 (stereo not shown)	-5.24%
COc1ccc(C(=O)Nc2cccc(C(=O)NCc3ccccc3)c2)cc1	4.28%
Cc1cccn2c(=O)c3cc(C(=O)N4CCN(Cc5ccccc5)CC4)sc3nc12	-79.7%
CCCSc1cc(Cl)nc(N)n1	-9.06%
COc1cc2ccccc2cc1C(=O)Nc1ccncc1	-24.8%
Cc1occc1C(=O)N1CCCC(Nc2ccc(F)cc2)C1 (stereo not shown)	-3.68%
CCOC(=O)c1cnc2ccc(C(=O)OC)cc2c1NCCCN1CCOCC1	-60.5%
CCn1c(=O)c(C(=O)CN2CCN(S(=O)(=O)c3ccccc3)CC2)c(N)n(Cc2ccccc2)c1=O	-14.6%
CCCCN(C)C(=O)c1cn(CC)c2nc(C)ccc2c1=O	-3.49%
Cc1ccc(N2CC(C(=O)Nc3cccnc3)CC2=O)cc1 (stereo not shown)	-9.42%
Cc1ccc(C(=O)N/C(=C\c2ccccc2)C(=O)NCC2CCCO2)cc1 (stereo not shown)	-24.3%
O=C(c1ccc(-n2cncn2)c([N+](=O)[O-])c1)N1CCN(S(=O)(=O)c2ccc(Br)cc2)CC1	-67.5%
O=C(Nc1ccc(Cl)c(Cl)c1)NC1CCS(=O)(=O)C1 (stereo not shown)	-8.07%
O=C(CN1C2CCCC1CC(NC(=O)c1ccccc1)C2)NC1CC1 (stereo not shown)	26.9%
O=c1c2ccccc2nc(/C=C/c2ccccn2)n1-c1ccccc1	10.9%
Cc1ccc(CN2CCC(CNC(=O)Nc3ccccc3F)CC2)cc1	-69.7%
Cc1c(OCC(=O)NCC(O)c2ccccc2)ccc2c3c(c(=O)oc12)CCC3 (stereo not shown)	-8.23%
O=c1[nH]c2cc3c(cc2cc1CN(Cc1cccnc1)C(=S)NCc1ccco1)OCO3	-52.5%
COc1ccc(-c2sc(Nc3ccccc3)n[n+]2-c2ccc(F)cc2)c(OC)c1OC.[Cl-]	-72.2%

Compound	hERG current change (%, negative = inhibition) at 10uM
O=C(COC(=O)Cc1cn2ccsc2n1)NCc1ccc2c(c1)OCO2	-15.2%
Cc1ccc(/C=N/c2sc3c(c2C(N)=O)CCCC3)o1	23.3%
CC(=O)Nc1ccc(Nc2nnc(-c3ccc(O)cc3)c3ccccc23)cc1	10.2%
CCn1c(SCC(=O)Nc2cc(NC(C)=O)ccc2OC)nnc1-c1ccccn1	4.03%
O=C(NCCSCc1ccccc1)c1ccc(C2SCC(=O)N2Cc2ccccc2)cc1 (stereo not shown)	-8.07%
CCc1ccc2nc(N=C(N)N)nc(C)c2c1	-14.3%
CCn1c(CCCNC(=O)c2ccc(F)cc2)nc2ccccc21	-41.3%
COc1ccc(-c2csc3ncnc(N4CCN(S(=O)(=O)c5cccc(F)c5)CC4)c23)cc1	-3.5%
COc1cccc2c3c(c(C)nc12)CCN3c1ccccc1	-54.6%
O=c1[nH]c(/C=C\c2ccc(O)c(O)c2)nc(O)c1[N+](=O)[O-]	16.2%
CC12CCC(C(=O)N3CCCCCC3)(OC1=O)C2(C)C (stereo not shown)	13.1%
CCCNS(=O)(=O)c1ccc(OCC(=O)NCc2ccc3c(c2)OCO3)cc1	-23.8%
CCOc1cc(/C=C2\NC(=S)N(C)C2=O)ccc1OCc1ccc(C(=O)O)cc1	14.6%
CCCCOc1ccc(OCCCN2CCOCC2)cc1.Cl	-23.1%
OCCC1CN(Cc2ccc(-n3cccn3)cc2)CCN1Cc1ccccc1 (stereo not shown)	-59.8%
CCN1CCN(c2ccc(S(=O)(=O)N3CCCCC3)cc2NC(=O)COc2ccccc2)CC1	-66.6%
CS(=O)(=O)N1CCN(Cc2ccc(C(F)(F)F)cc2)CC1.O=C(O)C(=O)O	0.441%
N#Cc1ccccc1OCC(=O)Nc1cccc(S(=O)(=O)N2CCCC2)c1	5.17%
COc1ccc(/C=C/c2cc(-c3ccc(C)cc3)o[n+]2C)cc1.F[B-](F)(F)F	-77.1%
CCS(=O)(=O)Nc1ccc(Cc2ccncc2)cc1	-0.00702%
COc1ccccc1/C=C/C=N/NC(=O)c1cnccn1	13.5%
C=CCc1ccc(OCCOCCN(C)C)c(OC)c1.O=C(O)C(=O)O	-27.5%

Compound	hERG current change (%, negative = inhibition) at 10uM
CN(Cc1ccc(C(F)(F)F)cc1)C(=O)c1ccc(Oc2ccccc2)cc1	13.1%
Cc1ccccc1-c1cc(C(=O)NCC2CC2)n(CC2CC(c3cccnc3)=NO2)n1 (stereo not shown)	-20%
O=C(O)c1ccc(Nc2nc(-c3cccnc3)cs2)cc1O	9.69%
Cc1cc(C)nc(/N=C(\N)Nc2cccc(OCc3ccccc3)c2)n1	-74.1%
COc1ccc(CNCCc2c[nH]c3ccccc23)c(OC)c1OC.O=C(O)C(=O)O	-7.44%
COc1cc(C)nc(N2CCC(C(=O)NC3CCCCC3)CC2)n1	-3.08%
O=C(CN1CCC(NC(=O)C2CC2)CC1)Nc1ccccc1[N+](=O)[O-]	22.1%
CCCc1cc(=O)oc2cc(C)c3c(C)coc3c12	5.51%
O=C(O)C(Cc1c[nH]c2ccccc12)N1C(=O)c2ccccc2C1=O (stereo not shown)	-2.61%
Nc1ccc(-c2ccc(N)c(C(=O)O)c2)cc1C(=O)O	7.74%
CCOc1ccc(NC(=O)CSCC(=O)O)cc1	1.8%
CCOC(=O)c1ccc(NC(=O)CC2C(=O)N(c3ccc(F)cc3)C(=O)N2CCC(C)C)cc1 (stereo not shown)	-8.43%
C=CCNC(=S)NC(=O)c1ccc(C)c(Br)c1	3.39%
COc1cccc2c1Oc1ncccc1N(C(=O)CCC(=O)NCc1ccc(F)cc1)C2	-32.6%
CCOC(=O)N1CCN(Cc2nc(-c3ccccc3)no2)CC1	2%
O=C(c1ccc(-c2ccccc2)cc1)C1CCCN(Cc2ccncc2)C1 (stereo not shown)	-62.6%
CCc1ccc(CNC(=O)CCC(=O)N2Cc3cccc(OC)c3Oc3ncccc32)cc1	-75%
CCOc1ccc(C(=O)N2CCc3cc(OC)c(OC)cc3C2)cc1OCC	2.45%
COc1ccccc1N1CCN(C2CCCN(C(=O)c3cccc(-c4ccco4)c3)C2)CC1 (stereo not shown)	-36.1%
